Here are results for twelve molecules from PubChem BioAssay (NCATS).

Each structure is given as a SMILES string. Inconclusive results are not listed. Active and inactive are the calls of the source. The call rests on the fitted dose curve; in most records, active means well fitted inhibition curve with a large enough effect; inconclusive means small, poorly fitted or top-dose-only effect; inactive means flat fitted curve, though single readings scatter. Peptide text beside a SMILES is read from it.

Common to all, as to assay: qHTS profiling for inhibitors of Plasmodium falciparum proliferation (AID 504749); further: nearly all actives have a fitted effect of over 60% in size
What all share (conditions): P. falciparum in erythrocytes, SYBR Green DNA, 72 h; series mostly up to 28.7 µM
Background: Quantitative high-throughput screening tests each substance at several concentrations.

One assay deals with W2. The method, boiled down: (§1)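 Parasite proliferation within erythrocytes, 72 h exposure. Endpoint: SYBR Green I fluorescence after overnight lysis at room temperature. Controls: 0.29 uM artemisinin, DMSO.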
Another assay deals with SC27B. The method, boiled down:
as §1

Another assay deals with TAB113. The method, boiled down: as §1
The subject of the next assay is TAB165. The method, boiled down: as §1
The next assay concerns TAB109. An outline of the steps: as §1
Potency means the concentration at half of the fitted maximal effect.

Turning to `O=C1CSC2(CCN(CCCN3c4ccccc4Sc4ccc(Cl)cc43)CC2)N1`, the Potency in the assay with W2 is 4.78 µM (active).

For the molecule `CCCCCCC(O)C/C=C/CCCCCCCC(=O)O` (stereo not given), the Potency entry with SC27B, with TAB113, with TAB165 and in the assay with W2 was “inactive” in each case.

With `CC(=O)N[C@@H](CC(=O)O)C(=O)N[C@@H](CCC(=O)O)C(=O)O` (Ac-Asp-Glu-OH), the Potency entry with SC27B, in the assay with TAB109, with TAB113, in the assay on TAB165 and with W2 was “inactive” throughout.

`CCOc1ccc(N=Nc2ccc(N)cc2N)cc1`: the Potency result in the assay with TAB109 and with W2 was “inactive” each time.

As to `CC[N+](C)(C)Cc1ccccc1Br`, the Potency entry in the assay on SC27B, with TAB109, in the assay with TAB113, in the assay on TAB165 and in the assay on W2 was “inactive” each time.

Take `Cc1cn([C@H]2C[C@H](O)[C@@H](CO)O2)c(=O)[nH]c1=O`: the Potency entry in the assay on SC27B, with TAB109, in the assay on TAB113, in the assay on TAB165 and with W2 was “inactive” each time.

Turning to `C=C1C(=CC=C2CCC[C@@]3(C)[C@@H]2CC[C@H]3[C@H](C)CCCC(C)C)C[C@@H](O)C[C@@H]1O`, the Potency with W2 is 9.53 µM (active).

Take `CC(Cc1ccc(O)c(O)c1)C(C)Cc1ccc(O)c(O)c1` (stereo not given): the Potency entry with SC27B and in the assay with TAB113 was “inactive” in each case. The Potency in the assay with W2 is 15.1 µM (active).

For `Clc1cc(Cl)c(OCC#CI)cc1Cl`, the Potency with TAB109 is 11.2 µM (active); with TAB113, 5.01 µM (active); with TAB165, 11.2 µM (active); in the assay with W2 it was 10.7 µM (active).

As for `COC(=O)C1=C(C#N)NC(C)=C(C(=O)OC(C)C)C1c1cccc([N+](=O)[O-])c1` (stereo not given), the results for the Potency in the assay on SC27B, in the assay with TAB109 and in the assay with TAB165 were 8.91 µM (active), 8.91 µM (active) and 10 µM (active), respectively.

For `CC1=C(/C=C/C(C)=C/C=C/C(C)=C/CO)C(C)(C)CCC1`, the Potency with TAB113 was 11.2 µM (active); in the assay on W2, 7.57 µM (active).

Turning to `C[C@]12O[C@H](C[C@]1(O)CO)n1c3ccccc3c3c4c(c5c6ccccc6n2c5c31)CNC4=O`, the Potency was 0.316 µM (active) in the assay on SC27B; 0.355 µM (active) in the assay with TAB109; 0.316 µM (active) in the assay on TAB113; 0.251 µM (active) in the assay with TAB165; 0.239 µM (active) in the assay on W2.
